# From PubChem BioAssay (NCI)
# About 79,000 compounds went through this panel and 15% of them were active in at least one assay; those are over-represented in the sample as a whole. Unmarked numbers belong to inactive results. Activity calls are given as the source filed them. Rule as the data show it: active = growth inhibition above about 70%; inactive = the rest.
# How the values were obtained:
# [1] = NCI Yeast Anticancer Drug Screen. Data for the rad52 strain (AID 147);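 also: 0% = growth of vehicle-treated control cultures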; settings: S. cerevisiae rad52 mutant growth inhibition, stronger effect = higher value
# Summary of the method: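 Measured: yeast growth inhibition. System: strain with a defined DNA damage repair alteration. Reference: vehicle-treated control cultures.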
# [2] = NCI Yeast Anticancer Drug Screen. Data for the wt1 strain (AID 149);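 also: 0% = growth of vehicle-treated wt1 cultures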; settings: S. cerevisiae wt1 strain (SPY 50644) growth inhibition, stronger effect = higher value
# Summary of the method: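 wt1 yeast, compound-treated; % growth inhibition vs vehicle control.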
# [3] = NCI Yeast Anticancer Drug Screen. Data for the rad50EPP+ strain (AID 151);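 also: 0% = growth of vehicle-treated control cultures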; settings: S. cerevisiae rad50 mutant strain, stronger effect = higher value
# Summary of the method: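 One strain with a rad50 alteration (rad50EPP+) was compound-treated, its growth then compared to that of vehicle controls.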
# [4] = NCI Yeast Anticancer Drug Screen. Data for the rad50 strain (AID 155);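 also: 0% = growth of vehicle-only cultures of the same strain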; settings: S. cerevisiae rad50 strain growth inhibition, stronger effect = higher value
# Summary of the method: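 Genetically altered yeast (DNA repair pathway); compound treatment; growth inhibition vs vehicle ctrl.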
# [5] = NCI Yeast Anticancer Drug Screen. Data for the mec2-1 strain (AID 157); settings: S. cerevisiae mec2-1 strain, stronger effect = higher value
# Summary of the method: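 Test agents were screened against the mec2-1 yeast strain, with defined DNA repair or cell cycle alteration. Growth was scored as inhibition against vehicle-only controls.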
# [6] = NCI Yeast Anticancer Drug Screen. Data for the rad14 strain (AID 159);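 also: 0% = growth of vehicle-treated control cultures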; settings: S. cerevisiae rad14 strain growth inhibition, stronger effect = higher value
# Summary of the method: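 Test compounds were applied to a repair-deficient yeast strain. Its growth was then compared with that of cultures given vehicle alone, and inhibition was expressed relative to those controls.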
# [7] = NCI Yeast Anticancer Drug Screen. Data for the sgs1 mgt1 strain (AID 161);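 also: 0% = growth of cultures given vehicle only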; settings: S. cerevisiae sgs1 mgt1 strain, stronger effect = higher value
# Summary of the method: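 Test agents were incubated with a DNA-repair-mutant yeast strain. Growth was then read and compared against vehicle-treated controls.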
# [8] = NCI Yeast Anticancer Drug Screen. Data for the CLN2oe strain (AID 163);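 also: 0% = growth of vehicle-only control cultures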; settings: S. cerevisiae CLN2oe strain, stronger effect = higher value
# Summary of the method: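 Here, growth inhibition in a cell-cycle-altered yeast strain after compound exposure was quantified against vehicle control growth.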
# [9] = NCI Yeast Anticancer Drug Screen. Data for the cln2 rad14 strain (AID 165);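 also: 0% = growth equal to vehicle treated cultures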; settings: S. cerevisiae cln2 rad14 strain, stronger effect = higher value
# Summary of the method: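 Growth of compound-exposed yeast (cln2 rad14 genotype) measured and expressed as inhibition relative to vehicle.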
# [10] = NCI Yeast Anticancer Drug Screen. Data for the bub3 strain (AID 167); settings: S. cerevisiae bub3 mutant strain, stronger effect = higher value
# Summary of the method: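 Yeast carrying a defined mutation is treated with each compound, and growth is compared with that of vehicle-exposed cells to give inhibition.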
# [11] = NCI Yeast Anticancer Drug Screen. Data for the wt2 strain (AID 169);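 also: 0% = growth of vehicle-treated yeast cultures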; settings: S. cerevisiae wt2 strain growth inhibition, stronger effect = higher value
# Summary of the method: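 Genetically defined yeast strains from a DNA-repair/cell-cycle panel were used. Compound-exposed yeast growth was measured, and the inhibition was calculated relative to vehicle treatment.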
# [12] = NCI Yeast Anticancer Drug Screen. Data for the mlh1 strain (AID 171);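 also: 0% = growth of vehicle-treated control cultures of the same strain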; settings: S. cerevisiae mlh1 strain growth inhibition, stronger effect = higher value
# Summary of the method: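 Here the genetically defined yeast mutant is grown with each compound, and the extent to which its growth falls below that of vehicle-exposed cells is reported.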
# [13] = NCI Yeast Anticancer Drug Screen. Data for the sgs1 strain (AID 173);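 also: 0% = growth of vehicle-only control cultures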; settings: S. cerevisiae sgs1 mutant, stronger effect = higher value
# Summary of the method: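 Relative growth inhibition, referenced to vehicle, was determined in a yeast strain with a defined alteration affecting DNA damage repair or cell cycle control after compound exposure.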
# [14] = NCI Yeast Anticancer Drug Screen. Data for the mlh1 rad18 strain (AID 175); settings: S. cerevisiae mlh1 rad18 strain growth inhibition, stronger effect = higher value
# Summary of the method: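 In this whole-cell yeast screen, a strain with altered DNA damage repair is challenged with compound, and its growth is measured against matched vehicle-treated controls.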
# [15] = NCI Yeast Anticancer Drug Screen. Data for the rad18 strain (AID 177); settings: S. cerevisiae rad18 mutant growth inhibition, stronger effect = higher value
# Summary of the method: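 Screen uses a yeast strain with a defined lesion in DNA damage repair; compound effect is read as loss of growth compared to untreated vehicle cultures.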
# [16] = at 5.0 µM (retest, dose inferred, filed as 0.5)
# [17] = at 50.0 µM (retest, dose inferred, filed as 5.0)
compound,measurement,setting,value
COc1cc(/C=C/c2sc3ccccc3[n+]2C)ccc1N(C)C,growth inhibition,[1]; at 1.2 µM,1%
same,growth inhibition,[1]; at 3.7 µM,-2%
same,growth inhibition,[1]; at 11.0 µM,0%
same,growth inhibition,[1]; at 33.0 µM,67%
same,growth inhibition,[1]; at 100.0 µM,93% (active)
same,growth inhibition,[2]; at 1.2 µM,0%
same,growth inhibition,[2]; at 3.7 µM,-1%
same,growth inhibition,[2]; at 11.0 µM,-1%
same,growth inhibition,[2]; at 33.0 µM,30%
same,growth inhibition,[2]; at 100.0 µM,97% (active)
same,growth inhibition,[3]; at 1.2 µM,-1%
same,growth inhibition,[3]; at 3.7 µM,4%
same,growth inhibition,[3]; at 11.0 µM,11%
same,growth inhibition,[3]; at 33.0 µM,31%
same,growth inhibition,[3]; at 100.0 µM,87% (active)
same,growth inhibition,[4]; at 1.2 µM,-4%
same,growth inhibition,[4]; at 3.7 µM,6%
same,growth inhibition,[4]; [16],3%
same,growth inhibition,[4]; at 11.0 µM,-18%
same,growth inhibition,[4]; at 33.0 µM,65%
same,growth inhibition,[4]; [17],4%
same,growth inhibition,[4]; at 50.0 µM,67.8%
same,growth inhibition,[4]; at 100.0 µM,96% (active)
same,growth inhibition,[5]; at 1.2 µM,0%
same,growth inhibition,[5]; at 3.7 µM,0%
same,growth inhibition,[5]; [16],3%
same,growth inhibition,[5]; at 11.0 µM,2%
same,growth inhibition,[5]; at 33.0 µM,69%
same,growth inhibition,[5]; [17],0%
same,growth inhibition,[5]; at 50.0 µM,61.1%
same,growth inhibition,[5]; at 100.0 µM,98% (active)
same,growth inhibition,[6]; at 1.2 µM,-4%
same,growth inhibition,[6]; at 3.7 µM,-7%
same,growth inhibition,[6]; at 11.0 µM,-2%
same,growth inhibition,[6]; at 33.0 µM,88% (active)
same,growth inhibition,[6]; at 100.0 µM,99% (active)
same,growth inhibition,[7]; [16],2%
same,growth inhibition,[7]; [17],7%
same,growth inhibition,[7]; at 50.0 µM,93.5% (active)
same,growth inhibition,[8]; at 1.2 µM,-5%
same,growth inhibition,[8]; at 3.7 µM,-2%
same,growth inhibition,[8]; at 11.0 µM,-2%
same,growth inhibition,[8]; at 33.0 µM,50%
same,growth inhibition,[8]; at 100.0 µM,96% (active)
same,growth inhibition,[9]; [16],-2%
same,growth inhibition,[9]; [17],-1%
same,growth inhibition,[9]; at 50.0 µM,33.6%
same,growth inhibition,[10]; at 1.2 µM,-2%
same,growth inhibition,[10]; at 3.7 µM,1%
same,growth inhibition,[10]; [16],3%
same,growth inhibition,[10]; at 11.0 µM,-2%
same,growth inhibition,[10]; at 33.0 µM,68%
same,growth inhibition,[10]; [17],85% (active)
same,growth inhibition,[10]; at 50.0 µM,64.5%
same,growth inhibition,[10]; at 100.0 µM,97% (active)
same,growth inhibition,[11]; at 1.2 µM,0%
same,growth inhibition,[11]; at 3.7 µM,-1%
same,growth inhibition,[11]; at 11.0 µM,-2%
same,growth inhibition,[11]; at 33.0 µM,62%
same,growth inhibition,[11]; at 100.0 µM,97% (active)
same,growth inhibition,[12]; at 1.2 µM,0%
same,growth inhibition,[12]; at 3.7 µM,-4%
same,growth inhibition,[12]; at 11.0 µM,-3%
same,growth inhibition,[12]; at 33.0 µM,71% (active)
same,growth inhibition,[12]; at 100.0 µM,98% (active)
same,growth inhibition,[13]; at 1.2 µM,0%
same,growth inhibition,[13]; at 3.7 µM,0%
same,growth inhibition,[13]; at 11.0 µM,-1%
same,growth inhibition,[13]; at 33.0 µM,82% (active)
same,growth inhibition,[13]; at 100.0 µM,97% (active)
same,growth inhibition,[14]; [16],-11%
same,growth inhibition,[14]; [17],-6%
same,growth inhibition,[14]; at 50.0 µM,92.5% (active)
same,growth inhibition,[15]; at 1.2 µM,2%
same,growth inhibition,[15]; at 3.7 µM,5%
same,growth inhibition,[15]; at 11.0 µM,2%
same,growth inhibition,[15]; at 33.0 µM,73% (active)
same,growth inhibition,[15]; at 100.0 µM,96% (active)
